Consider 2 sequences from publication PMC7862700, “An all-to-all approach to the identification of sequence-specific readers for epigenetic DNA modifications on cytosine”.

Test in all cases: DAPPL (digital affinity profiling via proximity ligation, sequencing); 10 mM Tris-HCl pH 7.5, 50 mM NaCl, 1 mM DTT, 4% glycerol, room temperature, 30 min; GST-TFs on glutathione beads, 16-mer random dsDNA library, 0.1% formaldehyde crosslink after washing; high values mean tight binding
Common to all, as to conditions: protein: recombinant; tags: N-terminal GST; dsDNA, one strand shown

One assay has as its target T1, FLI1 (Homo sapiens, UniProt Q01543 1-452).
T1 sequence: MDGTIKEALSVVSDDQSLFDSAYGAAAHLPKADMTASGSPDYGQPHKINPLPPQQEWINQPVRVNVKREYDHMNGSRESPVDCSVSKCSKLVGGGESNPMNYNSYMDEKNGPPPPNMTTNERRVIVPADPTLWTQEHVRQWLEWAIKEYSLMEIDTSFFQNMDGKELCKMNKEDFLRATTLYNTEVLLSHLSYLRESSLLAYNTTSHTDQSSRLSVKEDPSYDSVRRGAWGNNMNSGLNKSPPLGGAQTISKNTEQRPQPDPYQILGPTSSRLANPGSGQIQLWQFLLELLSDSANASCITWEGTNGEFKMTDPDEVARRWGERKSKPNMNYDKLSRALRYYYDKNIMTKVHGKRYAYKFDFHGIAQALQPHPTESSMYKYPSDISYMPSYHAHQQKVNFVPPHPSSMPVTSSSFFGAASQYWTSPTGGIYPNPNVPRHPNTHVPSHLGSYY
Summed up:
(§1)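 Each value of binding signal is a hexamer's read frequency for a factor divided by the same hexamer's frequency in the tag-only sample. Barcoded, bead-captured GST fusions of human transcription factors made in yeast were pooled with that sample and incubated with 200 nmole of a random double-stranded 16-mer DNA library in Tris/NaCl/DTT/glycerol buffer at room temperature for 30 min. Washing, 0.1% formaldehyde crosslinking, proximity ligation, PCR and Illumina NextSeq500 sequencing followed.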

In another assay the target is T2, ELK1 (Homo sapiens, UniProt P19419 1-428).
T2 sequence: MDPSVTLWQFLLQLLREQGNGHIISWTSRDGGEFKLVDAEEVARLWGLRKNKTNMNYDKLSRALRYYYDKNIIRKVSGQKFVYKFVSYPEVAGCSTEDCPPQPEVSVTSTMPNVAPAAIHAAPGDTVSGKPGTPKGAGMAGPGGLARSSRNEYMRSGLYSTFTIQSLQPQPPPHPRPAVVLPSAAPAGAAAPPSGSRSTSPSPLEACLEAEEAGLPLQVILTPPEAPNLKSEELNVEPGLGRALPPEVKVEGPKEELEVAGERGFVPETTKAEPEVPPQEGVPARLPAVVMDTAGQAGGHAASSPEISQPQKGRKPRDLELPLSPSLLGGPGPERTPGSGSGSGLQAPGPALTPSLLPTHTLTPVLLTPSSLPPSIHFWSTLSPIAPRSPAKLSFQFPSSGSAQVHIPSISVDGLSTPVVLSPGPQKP
Summed up:
as §1

Another assay has as its target T3, GABPA (Homo sapiens, UniProt Q06546 1-454).
T3 sequence: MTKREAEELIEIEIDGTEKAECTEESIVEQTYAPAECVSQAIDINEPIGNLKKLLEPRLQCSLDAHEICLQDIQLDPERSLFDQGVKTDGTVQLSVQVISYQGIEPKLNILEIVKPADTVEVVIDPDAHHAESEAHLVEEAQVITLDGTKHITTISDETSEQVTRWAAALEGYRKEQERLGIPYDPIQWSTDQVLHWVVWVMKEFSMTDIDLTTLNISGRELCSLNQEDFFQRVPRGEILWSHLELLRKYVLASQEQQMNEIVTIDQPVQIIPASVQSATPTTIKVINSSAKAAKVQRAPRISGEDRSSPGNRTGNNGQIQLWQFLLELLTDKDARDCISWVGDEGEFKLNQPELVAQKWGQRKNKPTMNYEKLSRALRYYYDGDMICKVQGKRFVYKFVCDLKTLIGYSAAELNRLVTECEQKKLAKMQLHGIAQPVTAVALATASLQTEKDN
Summed up: as §1

The target in another assay is T4, ERG (Homo sapiens, UniProt P11308 1-479).
T4 sequence: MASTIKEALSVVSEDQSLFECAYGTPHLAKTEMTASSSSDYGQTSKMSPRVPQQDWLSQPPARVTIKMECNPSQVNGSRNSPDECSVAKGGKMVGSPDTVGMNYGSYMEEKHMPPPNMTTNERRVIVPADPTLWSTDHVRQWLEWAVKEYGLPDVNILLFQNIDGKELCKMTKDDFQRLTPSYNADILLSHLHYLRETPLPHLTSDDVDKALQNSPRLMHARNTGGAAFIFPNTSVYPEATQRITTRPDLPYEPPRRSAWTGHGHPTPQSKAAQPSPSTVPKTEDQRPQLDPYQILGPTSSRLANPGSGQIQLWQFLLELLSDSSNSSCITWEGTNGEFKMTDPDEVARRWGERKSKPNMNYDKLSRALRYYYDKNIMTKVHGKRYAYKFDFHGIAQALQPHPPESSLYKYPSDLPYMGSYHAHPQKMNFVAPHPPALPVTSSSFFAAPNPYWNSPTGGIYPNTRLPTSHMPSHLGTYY
Put shortly:
as §1

A further assay has as its target ELF1 (Homo sapiens, UniProt P32519 1-619). Put shortly:
as §1

The target of a further assay is T5, EHF (Homo sapiens, UniProt Q9NZC4 1-300).
T5 sequence: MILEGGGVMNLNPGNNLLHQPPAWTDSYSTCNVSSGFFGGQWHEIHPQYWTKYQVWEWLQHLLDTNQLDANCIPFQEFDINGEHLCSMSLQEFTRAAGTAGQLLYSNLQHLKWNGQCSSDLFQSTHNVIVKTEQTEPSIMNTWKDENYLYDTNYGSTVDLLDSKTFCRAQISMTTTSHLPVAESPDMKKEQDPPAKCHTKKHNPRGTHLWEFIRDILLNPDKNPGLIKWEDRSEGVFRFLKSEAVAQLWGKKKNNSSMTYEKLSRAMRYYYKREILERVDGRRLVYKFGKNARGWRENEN
Put shortly: as §1

The next assay has as its target SPI1 (Homo sapiens, UniProt P17947 1-270). Summed up: as §1
A further assay concerns the target SPIB (Homo sapiens, UniProt Q01892 1-262). Put shortly: as §1
The target of a further assay is T6, ELK3 (Homo sapiens, UniProt P41970 1-407).
T6 sequence: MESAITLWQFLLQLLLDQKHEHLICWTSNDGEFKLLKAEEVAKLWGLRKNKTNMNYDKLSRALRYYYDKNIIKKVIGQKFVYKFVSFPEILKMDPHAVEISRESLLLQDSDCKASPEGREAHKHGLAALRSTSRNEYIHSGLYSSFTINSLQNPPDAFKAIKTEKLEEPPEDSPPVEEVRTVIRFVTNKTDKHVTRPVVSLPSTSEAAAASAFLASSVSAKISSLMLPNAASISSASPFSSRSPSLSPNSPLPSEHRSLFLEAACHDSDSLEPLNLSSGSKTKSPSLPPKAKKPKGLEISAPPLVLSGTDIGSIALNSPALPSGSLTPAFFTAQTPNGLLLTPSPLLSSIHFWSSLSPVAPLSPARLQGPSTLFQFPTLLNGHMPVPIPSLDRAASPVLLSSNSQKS
Put shortly:
as §1

For another assay, the target named is T7, FEV (Homo sapiens, UniProt Q99581 1-238).
T7 sequence: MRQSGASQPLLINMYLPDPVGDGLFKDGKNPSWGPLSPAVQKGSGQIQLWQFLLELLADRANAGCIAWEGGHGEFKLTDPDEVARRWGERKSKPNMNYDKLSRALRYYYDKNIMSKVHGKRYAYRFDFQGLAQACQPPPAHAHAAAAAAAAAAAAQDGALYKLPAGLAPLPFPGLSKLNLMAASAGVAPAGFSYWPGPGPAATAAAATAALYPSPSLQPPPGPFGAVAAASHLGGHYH
Summed up: as §1

The next assay concerns the target ETV5 (Homo sapiens, UniProt P41161 1-510). Summed up:
as §1

A further assay has as its target T8, SPIC (Homo sapiens, UniProt Q8N5J4 1-248).
T8 sequence: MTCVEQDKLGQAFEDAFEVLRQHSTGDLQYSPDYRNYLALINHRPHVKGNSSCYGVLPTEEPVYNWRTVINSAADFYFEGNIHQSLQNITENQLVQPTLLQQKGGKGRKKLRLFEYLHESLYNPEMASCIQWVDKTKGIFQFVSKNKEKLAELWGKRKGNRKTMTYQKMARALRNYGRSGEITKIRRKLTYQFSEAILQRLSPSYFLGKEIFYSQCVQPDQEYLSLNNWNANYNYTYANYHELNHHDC
Summed up:
as §1

In another assay the target is ELF4 (Homo sapiens, UniProt Q99607 1-663). Summed up:
as §1

The target of a further assay is T9, ELK4 (Homo sapiens, UniProt P28324-2 1-405).
T9 sequence: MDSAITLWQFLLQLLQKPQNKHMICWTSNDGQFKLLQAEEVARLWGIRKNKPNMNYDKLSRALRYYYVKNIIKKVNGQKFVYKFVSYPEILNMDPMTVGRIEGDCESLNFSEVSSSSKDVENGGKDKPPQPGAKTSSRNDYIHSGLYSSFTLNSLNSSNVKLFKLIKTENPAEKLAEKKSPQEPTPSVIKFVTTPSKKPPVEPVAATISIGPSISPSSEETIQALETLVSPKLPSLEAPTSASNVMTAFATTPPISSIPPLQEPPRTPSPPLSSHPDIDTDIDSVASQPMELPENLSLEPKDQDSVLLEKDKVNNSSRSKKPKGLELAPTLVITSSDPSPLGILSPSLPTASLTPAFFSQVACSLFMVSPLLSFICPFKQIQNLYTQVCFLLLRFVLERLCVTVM
Summed up: as §1

In another assay the target is T10, ETV2 (Homo sapiens, UniProt O00321 1-342).
T10 sequence: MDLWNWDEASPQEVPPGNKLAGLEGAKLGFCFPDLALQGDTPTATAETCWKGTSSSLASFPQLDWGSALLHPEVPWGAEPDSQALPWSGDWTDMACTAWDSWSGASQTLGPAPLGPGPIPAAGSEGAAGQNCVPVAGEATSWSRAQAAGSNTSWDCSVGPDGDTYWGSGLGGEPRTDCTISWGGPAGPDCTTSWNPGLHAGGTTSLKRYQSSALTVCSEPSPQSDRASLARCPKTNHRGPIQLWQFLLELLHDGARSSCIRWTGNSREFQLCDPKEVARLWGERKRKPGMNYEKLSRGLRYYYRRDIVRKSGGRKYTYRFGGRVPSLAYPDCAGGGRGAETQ
Put shortly: as §1

A further assay has as its target T11, ELF3 (Homo sapiens, UniProt P78545 1-371).
T11 sequence: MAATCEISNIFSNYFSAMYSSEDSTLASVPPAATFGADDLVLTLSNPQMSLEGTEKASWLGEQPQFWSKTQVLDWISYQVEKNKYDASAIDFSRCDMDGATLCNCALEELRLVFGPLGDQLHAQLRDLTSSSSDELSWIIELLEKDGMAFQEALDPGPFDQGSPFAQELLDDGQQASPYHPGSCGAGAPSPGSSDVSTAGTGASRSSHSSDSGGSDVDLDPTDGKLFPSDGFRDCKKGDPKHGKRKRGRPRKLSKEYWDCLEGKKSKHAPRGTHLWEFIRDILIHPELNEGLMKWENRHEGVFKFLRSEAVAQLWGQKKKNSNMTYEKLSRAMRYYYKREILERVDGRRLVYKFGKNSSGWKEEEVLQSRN
Summed up:
as §1

The target in a further assay is CRX (Homo sapiens, UniProt O43186 1-299). Put shortly: as §1
The next assay deals with ETV1 (Homo sapiens, UniProt P50549 1-477). Summed up: as §1
ETV1, sequence (P50549 whole entry): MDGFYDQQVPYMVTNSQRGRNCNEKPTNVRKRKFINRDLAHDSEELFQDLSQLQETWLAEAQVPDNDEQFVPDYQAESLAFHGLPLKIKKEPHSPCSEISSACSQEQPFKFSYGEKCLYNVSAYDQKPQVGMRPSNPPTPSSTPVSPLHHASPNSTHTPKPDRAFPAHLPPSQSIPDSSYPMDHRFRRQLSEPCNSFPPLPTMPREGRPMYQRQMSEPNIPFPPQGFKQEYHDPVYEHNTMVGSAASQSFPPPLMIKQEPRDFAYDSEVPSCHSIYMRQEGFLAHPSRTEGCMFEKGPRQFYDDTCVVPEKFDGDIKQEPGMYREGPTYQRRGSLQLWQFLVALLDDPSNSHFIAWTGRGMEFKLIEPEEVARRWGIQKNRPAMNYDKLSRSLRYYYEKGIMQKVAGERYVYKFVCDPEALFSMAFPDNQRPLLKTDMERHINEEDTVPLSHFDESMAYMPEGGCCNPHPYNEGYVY

ELF4, sequence (Q99607 whole entry): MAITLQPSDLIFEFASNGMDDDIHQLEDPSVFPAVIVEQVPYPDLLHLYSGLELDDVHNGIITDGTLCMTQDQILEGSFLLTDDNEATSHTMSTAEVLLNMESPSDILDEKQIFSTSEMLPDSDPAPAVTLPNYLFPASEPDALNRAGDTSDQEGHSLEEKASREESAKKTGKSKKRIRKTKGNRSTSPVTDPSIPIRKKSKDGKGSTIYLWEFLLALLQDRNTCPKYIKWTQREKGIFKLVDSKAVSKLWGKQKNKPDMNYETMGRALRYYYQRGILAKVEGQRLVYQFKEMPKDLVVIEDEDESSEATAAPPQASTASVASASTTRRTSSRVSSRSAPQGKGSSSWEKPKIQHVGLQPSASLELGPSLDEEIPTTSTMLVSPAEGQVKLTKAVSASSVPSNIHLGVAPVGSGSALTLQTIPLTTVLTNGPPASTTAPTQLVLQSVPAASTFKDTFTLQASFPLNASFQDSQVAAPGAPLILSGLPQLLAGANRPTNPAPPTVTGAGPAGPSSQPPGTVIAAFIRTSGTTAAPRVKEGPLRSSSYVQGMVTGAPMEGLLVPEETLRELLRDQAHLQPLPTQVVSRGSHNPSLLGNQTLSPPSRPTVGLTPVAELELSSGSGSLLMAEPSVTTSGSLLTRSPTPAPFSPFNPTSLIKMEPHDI
ETV5, sequence (P41161 whole entry): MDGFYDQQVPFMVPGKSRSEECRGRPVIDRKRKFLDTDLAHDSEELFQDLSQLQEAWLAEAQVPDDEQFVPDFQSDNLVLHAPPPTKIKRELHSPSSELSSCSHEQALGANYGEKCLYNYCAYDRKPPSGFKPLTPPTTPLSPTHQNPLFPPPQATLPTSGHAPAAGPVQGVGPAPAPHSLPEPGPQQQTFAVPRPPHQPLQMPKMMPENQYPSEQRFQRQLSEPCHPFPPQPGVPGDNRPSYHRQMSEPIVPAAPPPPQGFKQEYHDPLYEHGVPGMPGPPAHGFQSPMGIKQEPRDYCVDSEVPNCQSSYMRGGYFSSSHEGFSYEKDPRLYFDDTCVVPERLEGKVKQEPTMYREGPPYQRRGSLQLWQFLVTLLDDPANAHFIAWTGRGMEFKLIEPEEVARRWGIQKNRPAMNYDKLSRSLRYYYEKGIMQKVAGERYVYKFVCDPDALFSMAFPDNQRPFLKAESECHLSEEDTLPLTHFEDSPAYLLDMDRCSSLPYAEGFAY
ELF1, sequence (P32519 whole entry): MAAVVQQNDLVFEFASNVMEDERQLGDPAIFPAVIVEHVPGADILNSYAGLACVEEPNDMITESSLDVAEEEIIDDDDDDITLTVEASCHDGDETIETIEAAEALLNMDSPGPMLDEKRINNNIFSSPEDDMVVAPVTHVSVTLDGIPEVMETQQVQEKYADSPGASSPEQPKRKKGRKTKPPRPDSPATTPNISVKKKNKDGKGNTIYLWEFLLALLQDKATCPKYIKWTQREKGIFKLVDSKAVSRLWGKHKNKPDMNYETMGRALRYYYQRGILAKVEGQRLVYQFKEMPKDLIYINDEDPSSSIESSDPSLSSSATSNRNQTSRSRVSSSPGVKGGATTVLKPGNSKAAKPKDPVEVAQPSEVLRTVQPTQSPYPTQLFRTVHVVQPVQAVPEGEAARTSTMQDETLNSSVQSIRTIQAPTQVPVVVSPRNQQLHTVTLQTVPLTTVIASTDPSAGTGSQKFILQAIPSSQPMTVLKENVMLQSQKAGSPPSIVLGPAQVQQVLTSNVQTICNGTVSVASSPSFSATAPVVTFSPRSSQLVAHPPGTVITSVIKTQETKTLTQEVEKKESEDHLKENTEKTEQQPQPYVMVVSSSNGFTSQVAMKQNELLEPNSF
CRX, sequence (O43186 whole entry): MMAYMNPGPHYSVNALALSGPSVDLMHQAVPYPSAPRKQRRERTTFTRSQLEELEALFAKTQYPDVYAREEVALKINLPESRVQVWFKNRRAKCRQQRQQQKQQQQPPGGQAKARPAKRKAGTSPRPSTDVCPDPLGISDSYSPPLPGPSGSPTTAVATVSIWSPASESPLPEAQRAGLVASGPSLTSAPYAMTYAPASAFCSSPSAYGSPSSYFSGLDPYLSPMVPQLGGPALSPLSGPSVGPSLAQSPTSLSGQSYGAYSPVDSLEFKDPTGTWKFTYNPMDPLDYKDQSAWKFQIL
SPIB, sequence (Q01892 whole entry): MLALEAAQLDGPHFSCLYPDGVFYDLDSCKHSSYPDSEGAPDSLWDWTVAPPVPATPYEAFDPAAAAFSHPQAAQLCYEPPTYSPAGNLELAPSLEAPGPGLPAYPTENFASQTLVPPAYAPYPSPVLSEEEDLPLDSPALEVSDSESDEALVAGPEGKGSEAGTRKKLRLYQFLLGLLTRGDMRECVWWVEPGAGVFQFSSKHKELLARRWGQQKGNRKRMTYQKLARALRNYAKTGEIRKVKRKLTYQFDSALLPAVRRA

Take CCGCCA: the binding signal with FLI1 is 1.38 fold enrichment (6-mer frequency, TF over GST control); in the assay with ELK1, 1.31 fold enrichment (6-mer frequency, TF over GST control); in the assay with GABPA, 1.29 fold enrichment (6-mer frequency, TF over GST control); with ERG, 1.3 fold enrichment (6-mer frequency, TF over GST control); with ELF1 it was 1.32 fold enrichment (6-mer frequency, TF over GST control); in the assay with EHF, 1.37 fold enrichment (6-mer frequency, TF over GST control). In addition, the binding signal with SPI1 is 1.3 fold enrichment (6-mer frequency, TF over GST control); in the assay with SPIB it was 1.09 fold enrichment (6-mer frequency, TF over GST control); with ELK3, 1.34 fold enrichment (6-mer frequency, TF over GST control); in the assay with FEV, 1.37 fold enrichment (6-mer frequency, TF over GST control); in the assay with ETV5 it was 1.21 fold enrichment (6-mer frequency, TF over GST control); with SPIC it was 1.37 fold enrichment (6-mer frequency, TF over GST control). Moreover, the binding signal with ELF4 is 1.45 fold enrichment (6-mer frequency, TF over GST control); in the assay with ELK4 it was 1.44 fold enrichment (6-mer frequency, TF over GST control); in the assay with ETV2, 1.19 fold enrichment (6-mer frequency, TF over GST control); in the assay with ELF3, 1.48 fold enrichment (6-mer frequency, TF over GST control); with CRX, 1.02 fold enrichment (6-mer frequency, TF over GST control); with ETV1 it was 1.32 fold enrichment (6-mer frequency, TF over GST control).
Take CCCCTG: the binding signal with FLI1 is 1.22 fold enrichment (6-mer frequency, TF over GST control); with ELK1, 1.23 fold enrichment (6-mer frequency, TF over GST control); with GABPA it was 1.26 fold enrichment (6-mer frequency, TF over GST control); with ERG, 1.18 fold enrichment (6-mer frequency, TF over GST control); in the assay with ELF1 it was 1.22 fold enrichment (6-mer frequency, TF over GST control); with EHF it was 1.17 fold enrichment (6-mer frequency, TF over GST control). The binding signal is 1.25 fold enrichment (6-mer frequency, TF over GST control) with SPI1; 1.1 fold enrichment (6-mer frequency, TF over GST control) with SPIB; 1.27 fold enrichment (6-mer frequency, TF over GST control) with ELK3; 1.18 fold enrichment (6-mer frequency, TF over GST control) in the assay with FEV; 1.22 fold enrichment (6-mer frequency, TF over GST control) with ETV5; 1.16 fold enrichment (6-mer frequency, TF over GST control) with SPIC. Besides, the binding signal with ELF4 was 1.21 fold enrichment (6-mer frequency, TF over GST control); in the assay with ELK4 it was 1.46 fold enrichment (6-mer frequency, TF over GST control); with ETV2, 1.03 fold enrichment (6-mer frequency, TF over GST control); with ELF3, 1.21 fold enrichment (6-mer frequency, TF over GST control); with CRX, 1.07 fold enrichment (6-mer frequency, TF over GST control); with ETV1, 1.24 fold enrichment (6-mer frequency, TF over GST control).
